Hit rate of the full screen: of about 330,000 compounds, about 650 (0.2%) were called active. Only a selection was taken, and actives are over-represented in it overall. Values without a mark were called inactive. No stated cut-off is given here; in the data, active means inhibition above about 50%; inactive means the rest.

Data on 60 compounds can be found in PubChem BioAssay AID2557 (NMMLSC, 2010).

Sequence of Integrin alpha-4 (Homo sapiens) (P13612 whole entry, looked up): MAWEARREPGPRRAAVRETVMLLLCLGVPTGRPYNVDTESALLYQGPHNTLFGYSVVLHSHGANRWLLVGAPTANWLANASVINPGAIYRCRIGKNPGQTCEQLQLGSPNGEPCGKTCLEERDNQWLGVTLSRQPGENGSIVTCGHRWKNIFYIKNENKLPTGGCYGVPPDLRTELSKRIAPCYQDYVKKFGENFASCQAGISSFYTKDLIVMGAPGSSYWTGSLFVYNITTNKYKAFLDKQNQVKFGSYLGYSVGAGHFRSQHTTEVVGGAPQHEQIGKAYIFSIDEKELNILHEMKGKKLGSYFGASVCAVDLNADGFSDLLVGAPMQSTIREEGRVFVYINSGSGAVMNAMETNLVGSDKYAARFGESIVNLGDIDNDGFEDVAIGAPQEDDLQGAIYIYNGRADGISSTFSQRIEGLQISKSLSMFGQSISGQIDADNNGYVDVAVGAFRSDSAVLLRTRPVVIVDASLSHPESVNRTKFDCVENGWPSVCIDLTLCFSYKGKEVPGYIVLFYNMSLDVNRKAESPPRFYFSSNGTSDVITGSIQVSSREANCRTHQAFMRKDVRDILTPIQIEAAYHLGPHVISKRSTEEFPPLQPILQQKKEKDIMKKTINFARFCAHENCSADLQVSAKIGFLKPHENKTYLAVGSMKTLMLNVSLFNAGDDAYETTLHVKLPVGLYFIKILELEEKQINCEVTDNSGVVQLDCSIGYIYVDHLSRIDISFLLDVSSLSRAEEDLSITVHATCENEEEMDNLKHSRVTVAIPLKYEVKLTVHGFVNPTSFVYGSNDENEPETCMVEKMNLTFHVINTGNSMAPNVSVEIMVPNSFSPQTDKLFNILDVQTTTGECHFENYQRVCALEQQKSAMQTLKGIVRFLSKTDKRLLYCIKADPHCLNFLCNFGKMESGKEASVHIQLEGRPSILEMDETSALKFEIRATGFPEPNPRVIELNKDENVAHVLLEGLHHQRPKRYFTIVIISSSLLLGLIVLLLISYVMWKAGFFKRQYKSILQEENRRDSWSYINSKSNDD

This assay has as its target Integrin alpha-4 (Homo sapiens) (UniProt P13612). As to the kind of experiment: VLA-4 integrin binding inhibitors – MLPCN library, flow cytometry, VLA-4 expressing cells, VLA-4 allosteric modulator project, primary screen (AID 2557). The following applies: ligand binding flow cytometry, hits give high values, about 7 µM as worked out from the volumes in the protocol. (Flow cytometry measures light scatter and fluorescence of single cells or particles in a stream.)
Usually inhibition stands for the relative decrease from the control value, in per cent. As to `CCn1c(C)nc2cc(C(=O)NNS(=O)(=O)c3ccc(C)cc3C)ccc21`, the inhibition is 1.05%. With `COC(=O)[C@@H]1C[C@@]2(O)[C@@H](O)[C@@H](O)[C@@H](O)C[C@H]2N1Cc1ccc(C)s1` the figure was 23.4%; with `O=C(COc1ccc(Cl)cc1)Nc1ccc2c(c1)OCO2`, 14.3%; with `N#CC1(NC(=O)COc2ccc3oc4ccccc4c3c2)CCCCC1`, 17.8%.

Turning to `Nc1nc(SCC(=O)NNc2c(Cl)cc(Cl)cc2Cl)n[nH]1`, the inhibition was -17.3%. Consider `COc1ccc(-n2ncc3c2CC(C)(C)CC3NC(=O)CCc2c(C)nn(C)c2C)cc1` (stereo not given), for which the inhibition was 4.43%. Consider `Cc1cc(C(=O)Nc2c(C)nn(Cc3ccccc3)c2C)on1`, for which the inhibition was 34.7%.

`Cc1nn(CC(=O)Nc2ccc(N(C)C)cc2)c(C)c1[N+](=O)[O-]`: the inhibition is -13.4%. For the compound `O=C(O)CSCC(=O)Nc1ccc(C(F)(F)F)cc1`, the inhibition was 4.49%. With `Cc1ccccc1CN1CCNC(=O)C1CC(=O)NCCC1=CCCCC1` (stereo not given) the figure was -8.93%; with `CCOC(=O)C1(CCOc2ccccc2)CCN(Cc2cc(OC)c(O)cc2Cl)CC1`, 7.42%.

For `O=C(CCS(=O)(=O)c1ccc(Br)cc1)NCCc1ccc(Cl)cc1`, the inhibition was -4%. With `Cc1ccc(NC(=O)OCCNC(=O)c2ccncc2)cc1` the figure was -1.13%; with `CCOC(=O)c1ccc(N2C(=O)CC(N3CCN(C(=O)c4ccccc4)CC3)C2=O)cc1` (stereo not given), 2.59%; with `Cc1nn(Cc2ccc(Cl)c(Cl)c2)c(C)c1NC(=O)c1cc(C2CC2)on1`, 55% (active). On to `CCCC[C@@H]1CN=C(N)N1CCc1cc(C(F)(F)F)cc(C(F)(F)F)c1`, for which the inhibition was 8.42%. Consider `CN(c1ccccc1)S(=O)(=O)c1ccc(Cl)c(C(=O)OCC(=O)NCc2ccco2)c1`, for which the inhibition was 17.3%. Regarding `Cc1ccc(/C=C/C(=O)OCC(=O)NCc2ccc(Cl)cc2)o1`, the inhibition was 50.7% (active). For the compound `Fc1cc(Br)ccc1NC(=S)Nc1cccnc1`, the inhibition is 12.9%. With `COc1ccc2c3c1O[C@H]1C[C@@H](O)C=C[C@@]31CCN(C)C2`, the inhibition is 13.3%. In the case of `O=C(Cn1cc2c(n1)CCCCC2)NCCN1CCOCC1`, the inhibition is -8.14%. With `O=C(Nc1ccccc1Cl)NC1(C(=O)N2CCOCC2)CCCCC1` the figure was 10.7%.

As for `CCOC(=O)c1ccc(N2C(=O)CC(N3CCC(C(=O)OCC)CC3)C2=O)cc1` (stereo not given), the inhibition was 24.6%. Turning to `Cc1sc2ncnc(Sc3nc4ccccc4s3)c2c1C`, the inhibition was 8.09%. Consider `COc1cccc(NC(=O)Nc2nnc(N3CCCCC3C)s2)c1` (stereo not given), for which the inhibition is -3.47%.

On to `Cc1c(CN2CCC(CO)(CCOc3ccccc3)CC2)[nH]c2ccc(Cl)cc12`, for which the inhibition was 54.3% (active). `Cc1nc2ccccc2c(=O)n1NC(=O)c1ccc(Cl)c([N+](=O)[O-])c1`: the inhibition was 8.96%. `CCOC(=O)N1CCC(c2cc(=O)n(-c3ccccc3)[nH]2)CC1`: the inhibition is -1.65%. For the compound `CCc1ccc2c(c1)C1(NN=C(c3ccccc3)S1)C(=O)N2` (stereo not given), the inhibition is 92.2% (active). With `O=C(Nc1cccc(-c2cccc(Cl)c2)c1)C1CCN(C2CCC2)CC1`, the inhibition is 3.72%. `COCCOC(=O)C1=C(C)NC(=O)NC1c1ccc(Cl)cc1` (stereo not given): the inhibition is 0.04%. Regarding `O=C(COc1ccc(S(=O)(=O)NCCc2ccccc2)cc1)N1CCCC1`, the inhibition was 3.9%. As to `O=C(Nc1ccc(F)c(Cl)c1)C1CCN(S(=O)(=O)c2cccnc2)CC1`, the inhibition is 12.9%. Consider `COC(=O)N/N=C/c1c[n+]([O-])c2ccccc2[n+]1[O-]`, for which the inhibition is 52.6% (active).

Take `CC(=O)NCC(=O)N(C)C(C(=O)Nc1ccc2c(c1)OCCO2)c1ccccc1` (stereo not given): the inhibition is 14.2%. The value for `Cc1ccc(CNC(=O)CCCNC(=O)c2ccc(Cl)cc2)n1C` was -1.01%.

As for `COc1ccccc1NC(=O)c1cc(Cl)nc2ccccc12`, the inhibition was 7.01%. Consider `S=C(Nc1cccnc1)Nc1ccccn1`, for which the inhibition was 52.3% (active).

Take `CC1(C)S[C@@H]2[C@H](NC(=O)COc3ccccc3)C(=O)N2C1C(=O)OCc1ccccc1` (stereo not given in full): the inhibition was -9.56%. The value for `CC(C)(C)C(=O)Cn1c(NCCO)nc2ccccc21` was -16.2%. Take `O=C(O)CC(Cc1ccccc1)C(=O)Nc1ccc([N+](=O)[O-])cc1` (stereo not given): the inhibition is -9.76%. `COc1ccc(NC(=O)NC2CC3CCCC(C2)N3Cc2ccccc2)cc1` (stereo not given): the inhibition was 6.26%.

For the compound `Cc1ccc(C)c(N2CCN(C(=O)CCc3nc4ccccc4[nH]3)CC2)c1`, the inhibition was 8.4%.

For the compound `CCOC(=O)NC(=O)CSc1nnc(SCCC(=O)O)s1`, the inhibition is -3.59%. Consider `NC(=O)c1ccsc1NC(=O)c1ccco1`, for which the inhibition is -45.2%. For `CCCCn1c(N)c(N(CCC(C)C)C(=O)COC(=O)c2cccnc2OCC)c(=O)[nH]c1=O`, the inhibition is -4.24%.

As for `COc1ccc(N=C2SC(C(=O)Nc3ccc(F)cc3)CC(=O)N2C)cc1` (stereo not given), the inhibition is 5.98%.

In the case of `CCN(CC(=O)NCc1ccc(Cl)cc1)C(=O)CSc1ccccc1`, the inhibition was -3.34%. In the case of `COc1ccc(C2C(C#N)=C(N)Oc3n[nH]c(C)c32)cc1CN1CCN(c2ccc(F)cc2)CC1` (stereo not given), the inhibition was 5.55%. The value for `Cn1c(=O)c2c(nc(N/N=C/c3cccs3)n2Cc2ccc(Br)cc2)n(C)c1=O` was 7.63%; that for `CC(=O)NC12CC3CC(C1)CC(C(=O)N1CCN(C(=O)c4ccco4)CC1)(C3)C2` was 6.83%; that for `Cc1cc(C)nc(/N=C2\NC(=O)CC(C(=O)O)N2c2ccc(Cl)cc2Cl)n1` (stereo not given) was -2.34%. With `COc1cc(OC)cc(C(=O)NCC(=O)N2CCCCCCC2)c1` the figure was 2.18%; with `Cc1ccc(NC(=O)Nc2cccnc2)cc1`, 2.64%. For `OCC1(CCOc2ccccc2)CCN(Cc2cn[nH]c2-c2ccccc2)CC1`, the inhibition was 0.87%. Turning to `CSCc1cc(N(C)C)nc(SCc2ccc(Cl)cc2Cl)n1`, the inhibition is -0.25%. On to `COC(=O)c1ccc(CN(c2ccccc2OC)S(=O)(=O)c2cccs2)o1`, for which the inhibition is 12.4%. Consider `CC1(C)CC(=O)C(N=Nc2c(F)cccc2F)=C(O)C1`, for which the inhibition was 6.6%. Take `CCOC(=O)c1ccc(N2C(=O)CC(N3CC(C)OC(C)C3)C2=O)cc1` (stereo not given): the inhibition was 108% (active).

`CCOc1cc(C(=S)N2CCOCC2)ccc1OS(=O)(=O)c1ccc(Br)cc1`: the inhibition was 6.18%.
